Hits are enriched below; roughly 4.7% of the tested compounds scored in any of these assays.
rCAG binder: binds r(CAG) RNA repeats | AID 651821 | actives 1.3% (n = 370,000) | r(CAG) RNA repeat, TO-PRO-1 dye displacement fluorescence | inhibition, % at 3 µM;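 active means inhibition above the plate cutoff, the mean of all test compounds on that plate plus 3 SD, cut at about 35% in these data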;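 further: 0% = DMSO alone and 100% = 100 µM mitoxantrone as full dye displacement; higher means more dye released from RNA so lower well fluorescence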
ADAM17 inh: inhibitors of human ADAM17; P78536; recombinant ADAM17, EDANS/DABCYL FRET peptide cleavage; inhibition, % at 6.95 µM; actives 0.83% (n = 370,000);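 active means inhibition above the mean of compounds lying between control limits plus 3 SD, set per campaign, cut at about 8.5% in these data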;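 further: 0% = DMSO-only wells as the low control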
proKLK7 act: proKLK7 (human) activation, primary screen. activation, % at 7 µM. P49862. actives 0.9% (n = 370,000). purified proKLK7, EDANS-DABCYL substrate fluorescence; 100% is mature enzyme control, 0% vehicle. AID 652039;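 active means activation above the mean of all tested compounds plus 3 SD, computed per campaign excluding outliers beyond control limits, cut at about 13% in these data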
Target sequence (P49862 whole entry, looked up): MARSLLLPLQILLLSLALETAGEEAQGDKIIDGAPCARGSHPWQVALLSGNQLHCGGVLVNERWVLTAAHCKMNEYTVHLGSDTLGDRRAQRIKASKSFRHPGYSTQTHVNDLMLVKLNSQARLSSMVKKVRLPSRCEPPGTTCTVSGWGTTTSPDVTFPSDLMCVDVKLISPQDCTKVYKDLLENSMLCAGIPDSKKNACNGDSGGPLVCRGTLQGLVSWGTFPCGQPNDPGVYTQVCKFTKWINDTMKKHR
MPTP inh: inhibitors of mitochondrial permeability transition pore; isolated mouse mitochondria, Ca2+ swelling absorbance, 30 min; inhibition, % at 10 µM; actives 1.4% (n = 360,000);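 active means inhibition of 50% or more, scaled per plate between neutral and stimulator controls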;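 further: 0% = DMSO wells given calcium and 100% = 1 mM EGTA wells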
ADAM10 inh: inhibits human ADAM10; O14672; recombinant ADAM10, EDANS/DABCYL FRET peptide cleavage, 3 h; inhibition, % at 7 µM; actives 0.62% (n = 370,000); AID 720582;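 active means inhibition above a per-campaign cutoff equal to the mean of compounds falling between control-based bounds plus 3 SD, cut at about 20% in these data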;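 further: 0% = DMSO wells while the 100% control is not disclosed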
DSG3 Ab inh: human desmoglein-3 autoantibody binding inhibition; P32926; DSG3-coupled beads, scFv-anti-DSG3-GFP binding, flow cytometry; stronger effect = lower value; binding (percent of control), % at 10 µM; actives 0.48% (n = 310,000); AID 588358;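 active means binding more than 3 SD below its plate's average and above zero; inconclusive means below that plate limit but binding exactly zero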;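 further: hits lower antibody fragment binding to DSG3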
KLK7 act conf: confirmation of human kallikrein-7 zymogen activators; shares compounds with proKLK7 act; purified proKLK7, EDANS-DABCYL substrate fluorescence; scaled: vehicle 0, mature enzyme 100; activation, % at 7 µM; actives 68% (n = 3,200); AID 686949;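 active means activation, as change over the incubation, above the mean of all tested compounds plus 3 SD, cut at about 13% in these data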
EDANS interfere: fluorescence interference counter-screen for KLK7 activators; activation, % at 7 µM; shares compounds with proKLK7 act; actives 80% (n = 3,200); EDANS-DABCYL substrate fluorescence interference, no enzyme, 4 h; solvent 0%, active enzyme control 100%;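 active means activation above the all-compound mean plus 3 SD, ignoring values outside control-based bounds, cut at about 4.8% in these data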;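 further: value is the 4 h activation minus the activation read at time zero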
K7 EDANS ctr: EDANS fluorescence interference in dose response, no enzyme; EC50, µM; actives 20% (n = 250); AID 720493; shares compounds with proKLK7 act; EDANS-DABCYL peptide fluorescence interference;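 active means compounds that raise the fluorescence signal in this interference counterscreen, with EC50 at or below 10 µM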;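 further: intact quenched peptide substrate alone read at 355 nm excitation and 520 nm emission; signal is fluorescence gain from T0 to T4 after four hours at room temperature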
* hit, by the source's call; i = inactive; ? = inconclusive; / = no result shown.

SMILES | rCAG binder | ADAM17 inh | proKLK7 act | MPTP inh | ADAM10 inh | DSG3 Ab inh | KLK7 act conf | EDANS interfere | others
Nc1nc2ccccc2cc1S(=O)(=O)c1ccccc1 | 2 | -284 | 13* | -3 | i | 112 | 7 | 10*
CCOC(=O)Cc1c(C)c2c(O)cc(O)cc2oc1=O | 3 | i | 76* | -2 | i | 98 | 62* | 64*
O=C(CC1Sc2ccccc2NC1=O)OCc1cc(=O)oc2cc(O)ccc12 (stereo not given) | 23 | -190 | 188* | 3 | i | 109 | 272* | 279*
Cn1c(=O)c2cc(NC(=O)OCCF)ccc2n1Cc1cccc(C(F)(F)F)c1 | 1 | i | 13* | 1 | i | / | 9 | 5.7*
CN(c1ccccc1)S(=O)(=O)c1ccc(C(=O)Nc2nnc(C3CC3)o2)cc1 | 0 | -3 | -1 | 1 | -2 | 90 | / | /
O=C(Nc1ccc2ncccc2c1)c1cc(-c2ccc(Cl)cc2)nc2ccccc12 | 9 | -5 | 0 | / | -2 | / | / | /
O=C(Nc1ccc(O)c(C(=O)O)c1)Oc1ccccc1 | 3 | -77 | 26* | -1 | -182 | 96 | 30* | 28*
CN1CCN(c2ccc(-c3ccc4ccccc4n3)cc2)CC1 | -8 | -81 | 28* | 10 | -246 | 54 | -4 | -10
Cc1oc2c(CN3CCCCC3C)c(O)ccc2c(=O)c1-c1ccccc1 (stereo not given) | -1 | i | 34* | 3 | i | 101 | 47* | 59*
COC(=O)c1ccc(N2C(c3cc(OC)cc(OC)c3)=Cc3ccc(-c4ccc(C(N)=O)cc4)cc3C2CC(=O)C2CC2)cc1 (stereo not given) | 14 | -285 | 40* | -1 | i | / | 57* | 23* | K7 EDANS ctr=>70
COCC(=O)Nc1nc(-c2ccc([N+](=O)[O-])cc2)cs1 | 0 | 1 | 109* | 0 | -3 | 115 | -2 | -2
CCN1CC(CN(C)Cc2cn(-c3cccc(C)c3)nc2-c2cccc(F)c2)CC1=O (stereo not given) | -3 | 2 | 17* | 3 | 12 | 86 | 1 | 0
Cc1onc(-c2c(Cl)cccc2Cl)c1C(=O)NC1C(=O)N2C1SC(C)(C)C2C(=O)O (stereo not given) | 12 | 0 | 0 | -1 | 12 | 102 | / | /
O=C(N/N=C/c1c[nH]c2ccccc12)c1cccc([N+](=O)[O-])c1 | 1 | 1 | 0 | 0 | 0 | 100 | / | /
CCN(C(=O)c1cc2c(=O)n3ccccc3nc2n1C)C1CCCCC1 | -6 | i | 67* | -1 | i | 100 | 66* | 80*
Cc1cccn2c(=O)c3cc(C(=O)N4CCN(C(=O)c5ccco5)CC4)n(C)c3nc12 | -3 | -352 | 20* | -1 | i | / | 23* | 35*
Cc1nn(-c2ccccc2)c2sc(C(=O)OC3CCOC3=O)cc12 (stereo not given) | 8 | -131 | 20* | -7 | -387 | 104 | 11 | 13*
CC(C)=CCn1c2ccc(NC(=S)NC3CC3)cc2c(=O)n1C | 3 | i | 18* | 1 | i | / | 14* | 14*
O=C(Nc1cccc2cccnc12)c1ccc(Br)cc1Br | / | / | / | 4 | / | 94 | / | /
Cc1cc2nc3s/c(=C/c4ccc(-c5ccccc5C(=O)O)o4)c(=O)n3c2cc1C | 17 | -4 | -1 | 2 | -5 | 343 | / | /
CC(c1ccccn1)N(CCN(C)C)C(=S)Nc1cccc(F)c1 (stereo not given) | / | / | / | -2 | / | 100 | / | /
C=CC[C@H](CC(=O)N(CCO)Cc1ccccc1)C(=O)N[C@H](COC(=O)[C@H](CC=C)CC(=O)OC(C)(C)C)Cc1c[nH]c2ccccc12 | 1 | 8 | 1 | 0 | 9 | 90 | / | /
COC(=O)C1=C(C)N(Cc2cccc(C(F)(F)F)c2)C(=NCc2ccc(OC)cc2)NC1c1cccc(C(F)(F)F)c1 (stereo not given) | 2 | 1 | 1 | / | -4 | / | / | /
COc1ncccc1-c1cnc2cccnn12 | -2 | -363 | 34* | -2 | i | / | 58* | 58*
CCOC(=O)[C@@H]1CSCCS(=O)(=O)N1Cc1ccccc1 | 1 | -2 | 0 | / | -2 | / | / | /
SMILES | rCAG binder | ADAM17 inh | proKLK7 act | MPTP inh | ADAM10 inh | DSG3 Ab inh | KLK7 act conf | EDANS interfere | others
CCc1nc2ccc(C(=O)NCc3cccs3)cn2c1N(CC)CCOC | -1 | -3 | 1 | -1 | -18 | / | / | /
CCOC(=O)N1CCN(C(=O)c2cccn3c(=O)c4sccc4nc23)CC1 | -5 | -482 | 73* | 0 | i | 105 | 63* | 69*
COc1ccc2cc([C@H](C)C(=O)OCc3cn(CC(=O)c4ccc(O)cc4)nn3)ccc2c1 | 17 | 2 | 0 | -1 | 2 | 100 | / | /
C[C@@H]1CN([C@@H](C)CO)C(=O)CCCn2nncc2CO[C@H]1CN(C)CC1CCCCC1 | -1 | -4 | 0 | / | -11 | / | / | /
O=C(NCc1ccco1)c1ccc(Cl)c(S(=O)(=O)Nc2ccccc2)c1 | 4 | 1 | 0 | -1 | 10 | 99 | / | /
COc1ccc(CNC(=O)COC(=O)c2nc3nc(C)cc(C)n3n2)cc1 | 4 | 0 | 0 | -2 | -16 | 100 | / | /
CCc1cc(=O)oc2c3c(cc(OCC(=O)NCc4ccccn4)c12)OC(C)(C)CC3 | -4 | i | 20* | 0 | i | 99 | -39 | -50
COC(=O)N1C[C@H](OCCCOCc2ccccc2)[C@H]2C[C@@H]1c1ccccc1O2 | -1 | -3 | 0 | / | -2 | / | / | /
CNc1ccc(-c2cccc(CO)c2)cn1 | -2 | i | 20* | -1 | i | / | 24* | 16* | K7 EDANS ctr=>70
Cc1cccc(NC(=O)C2(c3ccccc3)CCOCC2)c1 | -4 | -3 | 0 | -1 | -4 | 98 | / | /
CC(=O)Nc1ccc(NC(=O)c2ccc(NS(=O)(=O)c3cc(C(C)(C)C)cc(C)c3C)cc2)cc1 | -11 | -2 | 8 | -5 | -4 | 104 | / | /
Cc1cccnc1NC(=O)c1ccc([N+](=O)[O-])o1 | 1 | -85 | 17* | 2 | -270 | 97 | 19* | 21*
CC(Oc1ccc2c3c(c(=O)oc2c1)CCCC3)C(=O)NCC1CCC(C(=O)O)CC1 (stereo not given) | 0 | -76 | 0 | 2 | -238 | 104 | / | /
COc1ccc(-c2cnc3cccnn23)cn1 | 2 | -200 | 39* | -2 | i | / | 27* | 38*
